According to the supplement of paper PMC4466140:

B1: unnamed (peptide)
chain: KWVRRPKLMTPLTFS

Target: AgAbp1
Assay: SPOT peptide array binding signal intensity (averaged, normalized) (arbitrary units (background-subtracted, floor 0; scale differs between SH3 domains)); higher = stronger binding of the SH3 domain to the peptide
Method in brief: (§1)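 Cellulose membranes carried synthetic 15-mer peptides with cysteines swapped for serines. These were incubated overnight at 4°C with 10 μg/ml of GST-fused SH3 domains from four yeast species in TBS-based blocking buffer. Binding signal, detected with anti-GST antibody and quantified in Genespotter, is the normalized, background-subtracted spot intensity averaged over replicates, in arbitrary units specific to each domain.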

Binder | SPOT peptide array binding signal intensity
B1 | 205

Target: AgBbc1
Assay: as above
Method in brief: as §1

Binder | SPOT peptide array binding signal intensity
B1 | 73.5

Target: AgBem1-D1
Assay: as above
Method in brief: as §1

Binder | SPOT peptide array binding signal intensity
B1 | 169

Target: AgBzz1-D1
Assay: as above
Method in brief: as §1

Binder | SPOT peptide array binding signal intensity
B1 | 25

Target: AgBzz1-D2
Assay: as above
Method in brief: as §1

Binder | SPOT peptide array binding signal intensity
B1 | 8

Target: AgCyk3
Assay: as above
Method in brief: as §1

Binder | SPOT peptide array binding signal intensity
B1 | 3

Target: AgFus1
Assay: as above
Method in brief: as §1

Binder | SPOT peptide array binding signal intensity
B1 | 754

Target: AgHof1
Assay: as above
Method in brief: as §1

Binder | SPOT peptide array binding signal intensity
B1 | 110

Target: AgHse1
Assay: as above
Method in brief: as §1

Binder | SPOT peptide array binding signal intensity
B1 | 818

Target: AgLsb1
Assay: as above
Method in brief: as §1

Binder | SPOT peptide array binding signal intensity
B1 | 495

Target: AgLsb4
Assay: as above
Method in brief: as §1

Binder | SPOT peptide array binding signal intensity
B1 | 71

Target: AgMyo5
Assay: as above
Method in brief: as §1

Binder | SPOT peptide array binding signal intensity
B1 | ≤ 0

Target: AgNbp2
Assay: as above
Method in brief: as §1

Binder | SPOT peptide array binding signal intensity
B1 | 371

Target: AgRvs167
Assay: as above
Method in brief: as §1

Binder | SPOT peptide array binding signal intensity
B1 | 8

Target: AgSho1
Assay: as above
Method in brief: as §1

Binder | SPOT peptide array binding signal intensity
B1 | 185

Target: AgSla1-D1-D2
Assay: as above
Method in brief: as §1

Binder | SPOT peptide array binding signal intensity
B1 | 275

Target: AgSla1-D3
Assay: as above
Method in brief: as §1

Binder | SPOT peptide array binding signal intensity
B1 | 11.2

Target: CaAbp1-D1
Assay: as above
Method in brief: as §1

Binder | SPOT peptide array binding signal intensity
B1 | 498

Target: CaAbp1-D2
Assay: as above
Method in brief: as §1

Binder | SPOT peptide array binding signal intensity
B1 | 297

Target: CaBbc1
Assay: as above
Method in brief: as §1

Binder | SPOT peptide array binding signal intensity
B1 | 192

Target: CaBem1-D1
Assay: as above
Method in brief: as §1

Binder | SPOT peptide array binding signal intensity
B1 | 329

Target: CaBzz1-D1
Assay: as above
Method in brief: as §1

Binder | SPOT peptide array binding signal intensity
B1 | 164

Target: CaBzz1-D2
Assay: as above
Method in brief: as §1

Binder | SPOT peptide array binding signal intensity
B1 | 121

Target: CaCyk3
Assay: as above
Method in brief: as §1

Binder | SPOT peptide array binding signal intensity
B1 | 45

Target: CaFus1
Assay: as above
Method in brief: as §1

Binder | SPOT peptide array binding signal intensity
B1 | 1360

Target: CaHof1
Assay: as above
Method in brief: as §1

Binder | SPOT peptide array binding signal intensity
B1 | 1.5

Target: CaHse1
Assay: as above
Method in brief: as §1

Binder | SPOT peptide array binding signal intensity
B1 | 180

Target: CaLsb1
Assay: as above
Method in brief: as §1

Binder | SPOT peptide array binding signal intensity
B1 | 7

Target: CaLsb4
Assay: as above
Method in brief: as §1

Binder | SPOT peptide array binding signal intensity
B1 | 346

Target: CaMyo5
Assay: as above
Method in brief: as §1

Binder | SPOT peptide array binding signal intensity
B1 | 11.5

Target: CaNbp2
Assay: as above
Method in brief: as §1

Binder | SPOT peptide array binding signal intensity
B1 | 757

Target: CaRvs167
Assay: as above
Method in brief: as §1

Binder | SPOT peptide array binding signal intensity
B1 | 162

Target: CaRvs167-3
Assay: as above
Method in brief: as §1

Binder | SPOT peptide array binding signal intensity
B1 | 27.8

Target: CaSho1
Assay: as above
Method in brief: as §1

Binder | SPOT peptide array binding signal intensity
B1 | 522

Target: CaSla1-D1-D2
Assay: as above
Method in brief: as §1

Binder | SPOT peptide array binding signal intensity
B1 | 623

Target: CaSla1-D3
Assay: as above
Method in brief: as §1

Binder | SPOT peptide array binding signal intensity
B1 | 264

Target: ScAbp1
Assay: as above
Method in brief: as §1

Binder | SPOT peptide array binding signal intensity
B1 | 103

Target: ScBbc1
Assay: as above
Method in brief: as §1

Binder | SPOT peptide array binding signal intensity
B1 | 23

Target: ScBem1-D1
Assay: as above
Method in brief: as §1

Binder | SPOT peptide array binding signal intensity
B1 | 91.5

Target: ScBzz1-D1
Assay: as above
Method in brief: as §1

Binder | SPOT peptide array binding signal intensity
B1 | 50.5

Target: ScBzz1-D2
Assay: as above
Method in brief: as §1

Binder | SPOT peptide array binding signal intensity
B1 | 59

Target: ScCyk3
Assay: as above
Method in brief: as §1

Binder | SPOT peptide array binding signal intensity
B1 | 64.5

Target: ScFus1
Assay: as above
Method in brief: as §1

Binder | SPOT peptide array binding signal intensity
B1 | 1090

Target: ScHof1
Assay: as above
Method in brief: as §1

Binder | SPOT peptide array binding signal intensity
B1 | 3.75

Target: ScHse1
Assay: as above
Method in brief: as §1

Binder | SPOT peptide array binding signal intensity
B1 | 1650

Target: ScLsb1
Assay: as above
Method in brief: as §1

Binder | SPOT peptide array binding signal intensity
B1 | 132

Target: ScLsb2
Assay: as above
Method in brief: as §1

Binder | SPOT peptide array binding signal intensity
B1 | 15.5

Target: ScLsb3
Assay: as above
Method in brief: as §1

Binder | SPOT peptide array binding signal intensity
B1 | 166

Target: ScLsb4
Assay: as above
Method in brief: as §1

Binder | SPOT peptide array binding signal intensity
B1 | 32.5

Target: ScMyo3
Assay: as above
Method in brief: as §1

Binder | SPOT peptide array binding signal intensity
B1 | 3.5

Target: ScMyo5
Assay: as above
Method in brief: as §1

Binder | SPOT peptide array binding signal intensity
B1 | 5.25

Target: ScNbp2
Assay: as above
Method in brief: as §1

Binder | SPOT peptide array binding signal intensity
B1 | 818

Target: ScPex13
Assay: as above
Method in brief: as §1

Binder | SPOT peptide array binding signal intensity
B1 | 56.8

Target: ScRvs167
Assay: as above
Method in brief: as §1

Binder | SPOT peptide array binding signal intensity
B1 | 121

Target: ScSho1
Assay: as above
Method in brief: as §1

Binder | SPOT peptide array binding signal intensity
B1 | 1880

Target: ScSla1-D1-D2
Assay: as above
Method in brief: as §1

Binder | SPOT peptide array binding signal intensity
B1 | 735

Target: ScSla1-D3
Assay: as above
Method in brief: as §1

Binder | SPOT peptide array binding signal intensity
B1 | 161

Target: SpAbp1-D1
Assay: as above
Method in brief: as §1

Binder | SPOT peptide array binding signal intensity
B1 | 289

Target: SpBbc1
Assay: as above
Method in brief: as §1

Binder | SPOT peptide array binding signal intensity
B1 | 7

Target: SpBzz1-D1
Assay: as above
Method in brief: as §1

Binder | SPOT peptide array binding signal intensity
B1 | 176

Target: SpBzz1-D2
Assay: as above
Method in brief: as §1

Binder | SPOT peptide array binding signal intensity
B1 | 0.5

Target: SpCyk3
Assay: as above
Method in brief: as §1

Binder | SPOT peptide array binding signal intensity
B1 | 7

Target: SpHof1
Assay: as above
Method in brief: as §1

Binder | SPOT peptide array binding signal intensity
B1 | 158

Target: SpHof1-2
Assay: as above
Method in brief: as §1

Binder | SPOT peptide array binding signal intensity
B1 | 17

Target: SpHof1-3
Assay: as above
Method in brief: as §1

Binder | SPOT peptide array binding signal intensity
B1 | 450

Target: SpHse1
Assay: as above
Method in brief: as §1

Binder | SPOT peptide array binding signal intensity
B1 | 666

Target: SpLsb1
Assay: as above
Method in brief: as §1

Binder | SPOT peptide array binding signal intensity
B1 | 466

Target: SpLsb4
Assay: as above
Method in brief: as §1

Binder | SPOT peptide array binding signal intensity
B1 | 500

Target: SpMyo1
Assay: as above
Method in brief: as §1

Binder | SPOT peptide array binding signal intensity
B1 | 8.75

Target: SpNbp2
Assay: as above
Method in brief: as §1

Binder | SPOT peptide array binding signal intensity
B1 | 558

Target: SpPex13
Assay: as above
Method in brief: as §1

Binder | SPOT peptide array binding signal intensity
B1 | 217

Target: SpRvs167
Assay: as above
Method in brief: as §1

Binder | SPOT peptide array binding signal intensity
B1 | 34.2

Target: SpSla1-D1-D2
Assay: as above
Method in brief: as §1

Binder | SPOT peptide array binding signal intensity
B1 | 1.5

Target: SpSla1-D3
Assay: as above
Method in brief: as §1

Binder | SPOT peptide array binding signal intensity
B1 | 62
